Laboratory results published in PubChem BioAssay AID743279 (National Center for Advancing Translational Sciences (NCATS), 2014).
About 17,000 (4.7%) of roughly 360,000 compounds were called active. Another 5% or so got no clear call; they are omitted. This is one part of a sample in which actives are shown more often than they occur. Cut-off read from the data, not from the text of the source: active = activity change below about -50%; inconclusive = mostly about -30% to -49%; inactive = weaker than that.

Test: qHTS for Inhibitors of Inflammasome Signaling: IL-1-beta AlphaLISA Primary Screen
Details: THP-1 LPS/ATP IL-1B secretion, 16 h; at 57.5 µM, stronger effect = lower value
Procedure, shortened: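 THP-1 cells pretreated 1 hr with compounds (up to 57.5 uM final), then stimulated with LPS (250 ng/mL final) plus ATP (1.25 mM final); secreted IL-1B measured by AlphaLISA after 16 hr, decreased signal indicating inhibition.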
% is set by controls: 0 for no effect and ±100 for the full control effect.

SMILES	activity change
Oc1ccc(-c2nnc(Nc3ccccc3)c3ccccc23)cc1	13.6% (inactive)
c1ccc(C[C@H]2CNCCN2CCC23CC4CC(CC(C4)C2)C3)cc1	-74.5% (active)
COc1ccc(N2C(=O)C3C(C2=O)C(C(=O)c2ccccc2)N2CCCC32)cc1 (centres undefined)	-82.1% (active)
CCCCNC(=O)N1CCCC(N(C)CCc2ccc(OC)c(OC)c2)C1 (centres undefined)	1.87% (inactive)
Cc1ccc(-c2cnc(C(O)c3cccc(C)c3C)[nH]2)cc1 (centres undefined)	-19.2% (inactive)
CCN(CCN(C)C)C(=O)c1ccc2nc(C)c(N(C)C(=O)CCc3ccccc3)n2c1	10.6% (inactive)
CCOC(=O)N1CCC(N2Cc3cccc(C(=O)Nc4ccc(S(=O)(=O)N(CC)CC)cc4)c3C2=O)CC1	63.8% (inactive)
COc1cccc(OCc2cc(C(=O)N3CCN(C(=O)c4ccco4)CC3)no2)c1	6.56% (inactive)
Oc1cccc(CCc2ccccn2)c1	-8.08% (inactive)
COCCN1CCN(C(=O)c2cc(COc3ccc(F)cc3Cl)on2)CC1	22.2% (inactive)
O=C(Nc1ccccc1Cl)/C(Cl)=C(\Cl)S(=O)c1ccccc1 (centres undefined)	-103% (active)
C#Cc1ccc(NC(=O)C2(C)CCN2C(=O)Cc2ccc(-c3ccccc3)cc2)cc1 (centres undefined)	-2.2% (inactive)
COC(=O)CN1C(C)=Nc2ccc(Br)cc2C1c1ccccc1 (centres undefined)	-27.1% (inactive)
O=S1(=O)CCN(C2CCCCCCCCCCC2)CC1	26.7% (inactive)
CC(Sc1ccc(S(=O)(=O)N2CCN(C)CC2)cn1)C(=O)NC1CCCC(C)C1C (centres undefined)	-7.4% (inactive)
O=C(c1ccc(N2CCCC2=O)cc1)N1CCN(c2ccc(C(F)(F)F)cc2[N+](=O)[O-])CC1	-8.61% (inactive)
FC(F)(F)c1nc(-c2ccccc2)ncc1-c1nnnn1-c1ccccc1	-66.2% (active)
C=CCOc1ccc(/C=C/C(=O)OC(C)C(=O)Nc2ccc(NC(C)=O)cc2)cc1 (centres undefined)	-0.196% (inactive)
O=C(Nc1cccc(O)c1)c1ccc(C(=O)c2ccccc2)o1	-53.4% (active)
CCNC(=O)C1CCCN(C(=O)c2cc(F)ccc2C)CC1 (centres undefined)	26.6% (inactive)
COc1ccc(/C=C/C(=O)OCC(=O)N2CCN(S(=O)(=O)c3ccc(C)cc3C)CC2)cc1OC	1.01% (inactive)
CCOC(=O)c1c(Cc2ccc(Cl)cc2)c[nH]c1C	-74.6% (active)
CC(C)C1Cc2[nH][nH]c(=O)c2C(c2ccc(Cl)cc2)O1 (centres undefined)	0.108% (inactive)

SMILES	activity change
O=C(O)CC1=C(Nc2ccccc2)C(=O)N(c2ccccc2)C1c1ccc(Cl)cc1 (centres undefined)	0% (inactive)
Fc1ccccc1COc1ccccc1CNCc1ccncc1	-61.1% (active)
COC(C[C@@H]1O[C@@H]1C(=O)[C@H](C)OCc1ccccc1)OC	8.19% (inactive)
COc1ccc(NS(=O)(=O)c2ccc(NC(=S)NC(=O)/C=C/c3ccc(C)cc3)cc2)nn1	-26.8% (inactive)
S=C(NCc1cccnc1)Nc1ccc(Cl)cc1Cl	11% (inactive)
Cc1ccc2nc(N(CCN(C)C)C(=O)C3=COCCO3)sc2c1	-6.05% (inactive)
O=[N+]([O-])c1ccc(C=NN=Cc2ccc([N+](=O)[O-])cc2)cc1	-8.06% (inactive)
Cc1nccn1-c1ccc(NC(=O)[C@H]2O[C@@H](n3ccc(=O)[nH]c3=O)[C@H](O)[C@@H]2O)cc1	20.2% (inactive)
C=CCN1CCN(c2ccncc2S(=O)(=O)N2CCN(C)CC2)CC1	-7.51% (inactive)
CCCc1c(-c2ccccc2F)ncn1Cc1ccccc1OC	-24.5% (inactive)
COc1cc(NS(=O)(=O)c2ccc3ccccc3c2)c2ncccc2c1	20.6% (inactive)
C=CCn1c(Cn2nnc3ccccc32)nnc1SCC(=O)N/N=C/c1cc(Br)cc(OC)c1O	1% (inactive)
O=C(OCc1ccccc1)N1CCC2CC1c1cc(N3CCN(S(=O)(=O)c4cc(Cl)cc(Cl)c4)CC3)ccc12 (centres undefined)	21.9% (inactive)
CC(C)(O)C#Cc1ccc(CN2CCC(CO)(CCc3ccccc3)CC2)cc1	-1.38% (inactive)
O=C(Nc1ccccc1)Oc1cccc2cccnc12	-91.6% (active)
O=C(CSc1ccc(Cl)cc1)NC1CC1	3.85% (inactive)
CCOC(=O)CC1COCCN1C(=O)c1cc(COc2ccc(F)c(F)c2)on1 (centres undefined)	64.4% (inactive)
CC(C)c1cc(C(=O)N/N=C/C(Br)=C/c2ccccc2)n[nH]1	-78.1% (active)
CCOC(=O)C1CCCN(C(=O)c2ccc(N(C)C)cc2)CC1 (centres undefined)	14.2% (inactive)
CC(=O)Nc1ccc(-c2ccnc3c2CC(C(=O)NC(C)C)O3)cc1 (centres undefined)	-17% (inactive)
O=[N+]([O-])c1ccc(N=NNc2ccc([N+](=O)[O-])cc2)cc1	-3.41% (inactive)
CC(=O)OC1CCC2C3CCC4=C(CC(F)C(=O)C4)C3CCC12C (centres undefined)	5.77% (inactive)
Cc1cc2oc(=O)cc(CN(C)Cc3ccccc3)c2cc1Cl	-8.49% (inactive)

SMILES	activity change
Cc1ccc(S(=O)(=O)Nc2ccc3c(c2)C(=O)N([C@H](C)CO)C[C@@H](C)[C@@H](CN(C)C(=O)Nc2cccc4ccccc24)O3)cc1	-20.3% (inactive)
COc1cc(/C=C2/C(=O)ON=C2C)ccc1OCc1cccc(F)c1	-6.27% (inactive)
Cc1ccc2nc(-c3ccccc3)c(CC3CCCCC3)n2c1	-0.767% (inactive)
N#CC1=C(N)OC2=C(C(=O)CCC2)C1C1CC=CCC1 (centres undefined)	0.456% (inactive)
Cc1c(NS(=O)(=O)c2ccc(NC3CCCC3)c([N+](=O)[O-])c2)c(=O)n(-c2ccccc2)n1C	-9.94% (inactive)
CCCNC(=O)C1(C)CCCN(C(=O)c2cccc(OC(C)=O)c2C)C1 (centres undefined)	1.04% (inactive)
COc1ccc(CN(C)C(=O)Cc2ccsc2)c(OC)c1OC	40.4% (inactive)
CCCCN1C[C@H](c2ccc(Br)cc2)[C@@H](CC(=O)Nc2ccc(Br)cc2)C1=O	-5.58% (inactive)
CC(=O)Nc1ccc(C(=O)/C=C/c2ccc[nH]2)cc1	-9.5% (inactive)
N#C/C(=C/c1cccc([N+](=O)[O-])c1)c1nnc2n1CCCCC2	-112% (active)
CCN(CC)C(=O)CSc1ncnc2c1cnn2-c1ccccc1	-11.6% (inactive)
CCn1cc(CN2CCC(C(=O)Nc3cccc(-c4cccc(Cl)c4)c3)CC2)c(C)n1	-53.4% (active)
Cc1ccc(NS(=O)(=O)c2ccc(C(C)(C)C)cc2)cn1	1.59% (inactive)
COc1ccc(NC(=O)C2(C)Cc3c(-c4ccc(C(N)=O)cc4)ccnc3O2)cc1 (centres undefined)	0% (inactive)
C/C(=N\Nc1nc2ccccc2[nH]1)c1cccs1	-66.3% (active)
Cc1ccc(OCCC(=O)OCC(=O)N2c3ccccc3NC(=O)C2(C)C)cc1	11% (inactive)
CCCCn1c(CN2CCN(CCO)CC2)nc2ccccc21	44.1% (inactive)
CCCC(=O)n1nc(NCc2ccc(OC)cc2)nc1NCc1ccc(OC)cc1	15.3% (inactive)
Cc1cc(C)n2c(Nc3c(C)cccc3C)c(CCc3ccccc3)nc2n1	0% (inactive)
COc1cccc(CNC(=O)c2n[nH]c3ccccc23)c1	-5.24% (inactive)
N=c1n(CCc2ccccc2)c2ccccc2n1Cc1ccccc1F	-81.4% (active)
CC1(C(=O)NS(=O)(=O)c2ccccc2)CCN1C(=O)C/C=C/c1ccccc1 (centres undefined)	-5.77% (inactive)
Cc1nn(-c2ncccn2)c2c1C(=O)CC(C)(C)C2Br (centres undefined)	-64.8% (active)

SMILES	activity change
Cc1cc(C)nc(SCC(=O)N(C)C)n1	0% (inactive)
CC(C=Cc1ccccc1)=NNS(=O)(=O)c1ccc([N+](=O)[O-])cc1	-3.19% (inactive)
CCOC(=O)C1C(=O)C=C(c2ccc(OC)cc2)CC1c1ccco1 (centres undefined)	-62.8% (active)
Cc1ccc(C)c(C(O)c2ncc(-c3cccc4ccccc34)[nH]2)c1 (centres undefined)	4.1% (inactive)
COc1cccc(/C=N\Nc2nncc(-c3ccccc3)n2)c1	-16.6% (inactive)
CCOC(=O)CC(=O)CSc1nc(-c2ccccc2)cc(-c2ccc(Cl)cc2)c1C#N	6.24% (inactive)
O=C(O)c1ccc(NC(=O)c2cn(-c3ccccc3)nc2-c2ccc(Cl)cc2)cc1	-53.3% (active)
O=C(COc1nc2ccccc2nc1N1CCOCC1)NCC(F)(F)F	0.929% (inactive)
O=C(Nc1cccnc1)c1cc([N+](=O)[O-])ccc1Cl	0% (inactive)
COC(=O)N(NC(=O)C(O)(C(C)C)C(C)C)c1ccccc1	12.9% (inactive)
CCOC(=O)c1oc2ccccc2c1NC(=O)c1cccs1	-2.68% (inactive)
COc1ccc(NC(=O)CN2C(=O)NC(C)(c3ccccc3)C2=O)cn1 (centres undefined)	12.7% (inactive)
COc1ccc(N)c(C)c1	-25.8% (inactive)
COc1ccc(/C=C2\SC(=S)N(CCC(=O)N3CCOCC3)C2=O)cc1OC	-10.5% (inactive)
O=C1CSC(=S)N1/N=C/c1ccc(O)c([N+](=O)[O-])c1	23.5% (inactive)
c1ccc(-n2nnnc2-c2cccnc2)cc1	-6.19% (inactive)
CC1(C(=O)NCc2ccc3c(c2)OCO3)CCN1C(=O)Cc1cccs1 (centres undefined)	-5.2% (inactive)
CC1(C)OC(=O)C2=C(C[C@@H](C3CC3)O[C@H]2c2ccc(Cl)cc2)O1	6.02% (inactive)
CCOc1c(Br)cc(/C=C2\C(=O)N(CCC#N)N=C2C)cc1OC	-62.4% (active)
CCOc1ccc(CC(=O)NC2CCN(Cc3ccccc3)CC2)cc1	0% (inactive)
